Measured values taken from PubChem BioAssay (NCI).
“And” between values parts separate entries of the source, which are not always exact repeats. Equal entries are not always repeated. This is part of a sample that, as a whole, favours compounds with a hit. Of some 83,000 tested, about 20% had one in any assay.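 Plates (96-well) were seeded with cells, treated with compound at one concentration, and incubated for 48 hours before percent growth was determined.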 The source made the active and inactive calls. How the source made its calls: active means growth percent below 10; inactive means the rest.

Experiments:
Experiment in all cases: NCI-60 one-dose screen, 48 h (100 = growth as untreated, 0 = no growth, -100 = all killed)
Conditions in all cases: 10 µM unless noted
NCI-H23 lung = test system: NCI-H23 lung
NCI-H226 lung = test system: NCI-H226 lung
NCI-H322M lung = test system: NCI-H322M lung
HOP-62 NSCLC = test system: HOP-62 NSCLC
NCI-H460 lung = test system: NCI-H460 lung
HOP-92 NSCLC = test system: HOP-92 NSCLC
NCI-H522 lung = test system: NCI-H522 lung
A549/ATCC NSCLC = test system: A549/ATCC NSCLC
786-0 renal = test system: 786-0 renal
DU-145 prostate = test system: DU-145 prostate
K-562 leukemia = test system: K-562 leukemia
MALME-3M melanoma = test system: MALME-3M melanoma
MDA-MB-231 breast = test system: MDA-MB-231 breast
RXF 393 renal = test system: RXF 393 renal
SF-268 CNS = test system: SF-268 CNS
SF-295 CNS = test system: SF-295 CNS
SF-539 CNS = test system: SF-539 CNS
UACC-257 melanoma = test system: UACC-257 melanoma
M14 melanoma = test system: M14 melanoma
COLO 205 colon = test system: COLO 205 colon

| SMILES | growth (NCI-H23 lung) | growth (NCI-H226 lung) | growth (NCI-H322M lung) | growth (HOP-62 NSCLC) | growth (NCI-H460 lung) | growth (HOP-92 NSCLC) | growth (NCI-H522 lung) | growth (A549/ATCC NSCLC) | growth (786-0 renal) | growth (DU-145 prostate) | growth (K-562 leukemia) | growth (MALME-3M melanoma) | growth (MDA-MB-231 breast) | growth (RXF 393 renal) | growth (SF-268 CNS) | growth (SF-295 CNS) | growth (SF-539 CNS) | growth (UACC-257 melanoma) | growth (M14 melanoma) | growth (COLO 205 colon) |
| --- | --- | --- | --- | --- | --- | --- | --- | --- | --- | --- | --- | --- | --- | --- | --- | --- | --- | --- | --- | --- |
| CN(C)c1ccc2nc3ccc(N)cc3[n+](-c3ccccc3)c2c1 | 10.4% (inactive) and 20.6% (inactive) | 54.7% (inactive) and 72.4% (inactive) | 66.1% (inactive) and 40.3% (inactive) | 12.6% (inactive) and 42.7% (inactive) | 9.65% (active) and 9.63% (active) | -3.42% (active) and 38.1% (inactive) | 14.1% (inactive) | 62.1% (inactive) and -27.6% (active) | 56.3% (inactive) and 38.7% (inactive) | 46.7% (inactive) and 2.32% (active) | 9.29% (active) and 18.5% (inactive) | 4.82% (active) and -9.23% (active) | 51.6% (inactive) and 15.7% (inactive) | 65.6% (inactive) and 73.1% (inactive) | 30.3% (inactive) and 7.92% (active) | 29% (inactive) and -39.8% (active) | 19.8% (inactive) and -29.8% (active) | -12.2% (active) and -21% (active) | 40.8% (inactive) and 15% (inactive) |  |
| O=[N+]([O-])c1ccc2nc3c4ccccc4c4ccccc4c3nc2c1 | 81.8% (inactive) | 41.5% (inactive) | 92.6% (inactive) | 90% (inactive) | 68.4% (inactive) | 61% (inactive) | 67.2% (inactive) | 69.1% (inactive) | 88.6% (inactive) | 100% (inactive) | 67.4% (inactive) | 98.6% (inactive) | 70.2% (inactive) | 96% (inactive) | 78% (inactive) | 107% (inactive) | 91% (inactive) | 82.5% (inactive) | 90.3% (inactive) |  |
| CN1CCN(C2CCN(C(=O)Nc3cc(Oc4ccc(NC(=O)C5(C(=O)Nc6ccc(F)cc6)CC5)c(F)c4)ccn3)CC2)CC1 | -44.6% (active) and 73.4% (inactive) | -4.95% (active) and 76.4% (inactive) | -27.6% (active) and 94% (inactive) | -68.7% (active) and 110% (inactive) | -50.4% (active) and 77.2% (inactive) | -43.2% (active) and 68.1% (inactive) | -66.2% (active) and 80.8% (inactive) | -13.9% (active) and 90.3% (inactive) | -72.9% (active) and 110% (inactive) | 8.48% (active) and 69.1% (inactive) | 0.176% (active) and 37.1% (inactive) | -86.6% (active) and 60.2% (inactive) | -65.7% (active) and 68.3% (inactive) | -91.7% (active) and 86.4% (inactive) | -22.5% (active) and 90.8% (inactive) | -87.8% (active) and 50.8% (inactive) | -96.4% (active) and 58.7% (inactive) | -91.6% (active) and 95.8% (inactive) | -77.3% (active) and 57% (inactive) |  |
| C=C1C(=O)O[C@H]2[C@H]1CC/C(COC(=O)NC1CCC(O)CC1)=C\CC[C@@]1(C)O[C@@H]21 (stereo partly specified) | 58.3% (inactive) and 50.6% (inactive) | 85.5% (inactive) and 95% (inactive) | 105% (inactive) and 98.6% (inactive) | 97% (inactive) and 97.4% (inactive) | 100% (inactive) and 96.7% (inactive) | 71.6% (inactive) and 54.6% (inactive) | -2.94% (active) and -11.8% (active) | 91.7% (inactive) and 87.8% (inactive) | 103% (inactive) and 99.6% (inactive) | 38.7% (inactive) and 28.8% (inactive) |  | 72.6% (inactive) and 64.5% (inactive) | 60.8% (inactive) and 62.4% (inactive) | 54% (inactive) and 53.2% (inactive) | 93.2% (inactive) and 91.5% (inactive) | 96.6% (inactive) and 95.7% (inactive) | 71.9% (inactive) and 63.2% (inactive) | 65.6% (inactive) and 69.1% (inactive) | 85.4% (inactive) and 71.4% (inactive) | 44.9% (inactive) and 41.7% (inactive) |
| Cc1ccc(S(=O)(=O)NCN2C(=O)c3ccccc3C2=O)cc1 | 103% (inactive) | 115% (inactive) | 105% (inactive) | 112% (inactive) | 113% (inactive) | 109% (inactive) | 103% (inactive) | 99% (inactive) | 103% (inactive) | 125% (inactive) | 106% (inactive) | 133% (inactive) | 117% (inactive) | 121% (inactive) | 106% (inactive) | 100% (inactive) | 112% (inactive) | 104% (inactive) | 109% (inactive) |  |
| CCNC(=O)Nc1ccc(-c2nc3c(c(N4CCOC[C@@H]4C)n2)CCN(C2COC2)C3)cc1 | 50.8% (inactive) and 20.1% (inactive) | 19.7% (inactive) and -3.42% (active) | 39.3% (inactive) and 12.1% (inactive) | 43.3% (inactive) and 0.37% (active) | 25.7% (inactive) and 14.3% (inactive) | -6.36% (active) and -16.3% (active) | 24.1% (inactive) and 6.99% (active) | 44.3% (inactive) and 2.19% (active) | 36.6% (inactive) and 5.36% (active) | 49.7% (inactive) and 19.4% (inactive) | 61.6% (inactive) and 17.2% (inactive) | -9.78% (active) and -10.6% (active) | 44.5% (inactive) and 23.2% (inactive) | 3.76% (active) and -28.4% (active) | 54.3% (inactive) and 17.6% (inactive) | 18.4% (inactive) and -25.6% (active) | 33.2% (inactive) and -21.9% (active) | 36.7% (inactive) and -27% (active) | 37.3% (inactive) and 8.1% (active) |  |
| O=C(/C=C/c1ccccn1)c1ccccc1O | 73.9% (inactive) and 81.3% (inactive) | 93.2% (inactive) and 97.3% (inactive) | 100% (inactive) and 113% (inactive) | 79.5% (inactive) and 72.2% (inactive) | 65.2% (inactive) and 101% (inactive) | 75.5% (inactive) and 34.2% (inactive) | 67.8% (inactive) and 28.4% (inactive) | 55.3% (inactive) and 79.7% (inactive) | 90.6% (inactive) and 91.4% (inactive) | 76.4% (inactive) and 71% (inactive) |  | 70.1% (inactive) and 107% (inactive) | 70.4% (inactive) and 95.9% (inactive) | 31.8% (inactive) and 56.4% (inactive) | 72.4% (inactive) and 61.6% (inactive) | 68.9% (inactive) and 91.6% (inactive) | 42.1% (inactive) and 80.9% (inactive) | 49.9% (inactive) and 84.9% (inactive) | 72.5% (inactive) and 82.3% (inactive) | 63.6% (inactive) and 65.4% (inactive) |
| CN1CCN(c2ccc3nc(-c4c(N)c5c(F)cccc5[nH]c4=O)[nH]c3c2)CC1 | 27.9% (inactive) and 34.1% (inactive) | 54.8% (inactive) and 71.3% (inactive) | 52.4% (inactive) and 61.6% (inactive) | 23.4% (inactive) and 24.6% (inactive) | 6.56% (active) and 7.99% (active) | 43.9% (inactive) and 44.5% (inactive) | 18.5% (inactive) and 53.8% (inactive) |  | 38.1% (inactive) and 24.8% (inactive) | 33.5% (inactive) and 29.3% (inactive) | -26.6% (active) and -24.4% (active) | 7.87% (active) and -13.5% (active) | 42.4% (inactive) and 52.5% (inactive) | -1.36% (active) and 26.3% (inactive) | 44.7% (inactive) and 48.9% (inactive) | 56.6% (inactive) and 71.6% (inactive) | 6.28% (active) and 11.5% (inactive) | -59.4% (active) and -18.1% (active) |  | 5.09% (active) and 26.8% (inactive) |
